Where “and” joins values, the source holds several entries; their conditions need not be identical. Equal values may be shown once. About 1,500 (65%) of roughly 2,300 compounds were called active. Rule as the data show it: active = inhibition above about 18%; inactive = the rest. The set was probably picked from earlier hits. A selection follows. A structure can be active in one record and inactive in another.
These compounds were tested against Heat shock protein HSP 90-alpha (Homo sapiens) (UniProt P07900) (assay: inhibitors of HSP90 chaperone activity – cell lysate, luminescence, confirmation (AID 1846;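 also: 0% = vehicle wells and 100% = reference inhibitor wells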)). Settings: rabbit reticulocyte lysate, luciferase refolding luminescence, 3 h; at 5.9 µM; stronger effect = higher value.

SMILES	inhibition
O=C(Cn1c[n+](CC(=O)c2ccc([N+](=O)[O-])cc2)cn1)c1ccc([N+](=O)[O-])cc1	3.57% (inactive) and 48.8% (active)
COc1ccc(C(=O)Nc2ccccc2C(=O)N/N=C/c2ccc(O)c(OC)c2)cc1	98.7% (active)
O=C(CSC(=S)N1CCOCC1)c1ccccc1	57.6% (active)
Cc1nn(CC(=O)Nc2ccc(F)cc2)c(=O)c2ccccc12	-9.73% (inactive)
Cc1cccc(C(=O)OC(C)CN2CCN(C)CC2)c1 (stereo not given)	19.1% (active)
O=C(CN1C(=O)c2ccccc2S1(=O)=O)N1CCc2ccccc21	46.1% (active)
COc1ccc(C(=O)Nc2ccccc2C(=O)N/N=C/c2ccccc2OC)cc1	74.7% (active)
CN(c1ccc2nc3ccccc3c(=O)n2n1)C1CCCCC1	90.9% (active)
O=C(OC1CCOC1=O)c1ccc(-c2nc3ccccc3s2)s1 (stereo not given)	60.6% (active)
CC(OC(=O)c1ccc2noc(-c3ccccc3)c2c1)C(N)=O (stereo not given)	2.1% (inactive)
Clc1ccc2nc(CSc3ccccc3)cn2c1	57% (active)
Clc1cccc(N=C2NN=C(c3ccc4c(c3)OCCO4)CS2)c1	41.5% (active)
COc1cc(NS(=O)(=O)c2ccc3ccccc3c2)c2ncccc2c1	10.9% (inactive)
COC(=O)C1[C@H]2SC(C)(C)C(C(=O)OC)N2C(=O)N1Cc1nc2ccccc2s1 (stereo not given in full)	-5.33% (inactive)
CCOc1ccc(OCc2ccc(C(=O)N(C)c3ccccc3)o2)cc1	28.8% (active)
CCCCCc1ccc(-c2ccc(C(=O)O)cc2)nc1	72.4% (active)
COc1cc(CNC2CCCCC2)c(Br)cc1OC1CCCC1	5.53% (inactive)
O=[N+]([O-])/C=C/c1ccc2c(ccn2Cc2ccccc2)c1	68.7% (active)
Cc1ccc(C(=O)CSc2ccccc2C(=O)O)cc1	42.3% (active)
COCc1cc(=O)[nH]c2cc(NC(=O)C(F)(F)F)c(C)cc12	-8.2% (inactive)
CCCCOCCCNC(=O)c1ccccc1OCC	-3.83% (inactive)
Cc1sc2nc(CSCC(=O)Nc3c(Cl)cccc3Cl)[nH]c(=O)c2c1C	-4.2% (inactive)
CN(CCO)c1ccc(/C=N/Nc2nncc3ccccc23)cc1	91.8% (active)
Cc1cccc(NC(=O)/C=C/c2ccc3c(c2)OCO3)n1	40.6% (active)
C/C(=N\NC(=S)NC1CCCCC1)c1ccc(C)o1	3.2% (inactive)

SMILES	inhibition
Cc1ccc(C(=O)COC(=O)c2cccc(N3C(=O)c4c(C)nc5ccccc5c4C3=O)c2)cc1C	4.83% (inactive)
Cc1nc2cc(NC(=O)Nc3cccc(F)c3)ccc2n1C	40.5% (active)
CC(C)(C)OC(=O)c1c(N)n(CCCN2CCCC2=O)c2nc3ccccc3nc12	-5.73% (inactive)
COc1ccc(/C=N/Nc2ccccc2C(=O)O)cc1	29.5% (active)
Cc1cccc(CCNC(=O)Cn2ncc3c([nH]c4ccc(C)cc43)c2=O)c1	5.53% (inactive)
CCOC(=O)c1nc(C)n(-c2ccc(Cl)cc2Cl)n1	0.2% (inactive)
CCCS(=O)(=O)N1CCCC(C(=O)NCCN2CCCCC2C)C1 (stereo not given)	1.9% (inactive)
CCOc1ccc(C2NC(=S)NC3=C2CCc2ccccc23)cc1 (stereo not given)	28.4% (active)
CCN(CC)CCn1c(N)c(S(=O)(=O)c2ccccc2)c2nc3ccccc3nc21	-3.4% (inactive)
c1ccc(-c2ccc3c(c2)NC(C2Nc4cc(-c5ccccc5)ccc4O2)O3)cc1 (stereo not given)	8.8% (inactive)
Cc1cc(C(=O)COC(=O)C2CC2)c(C)n1-c1ccc(F)cc1	87.3% (active)
O=C(Nc1cccnc1)c1noc2c1CCCCC2	48% (active)
CCOC(=O)CNC(=O)c1nn(-c2cccc(OC)c2)c(=O)c2ccccc12	-0.53% (inactive)
COc1ccc(-c2nc(-c3ccccc3)no2)c(OC)c1	84.8% (active)
CCc1ccc(Nc2ncc3c(n2)CC(c2ccco2)CC3=O)cc1 (stereo not given)	-4.8% (inactive)
CCOC(=O)N1CCN(Cc2nc3c(c(=O)n(C)c(=O)n3C)n2Cc2ccccc2)CC1	-3.3% (inactive)
CN(C)c1ccc(-n2cccc2/C=N/n2cnnc2)cc1	45.9% (active)
Cc1ccc2nc(/C(C#N)=C\c3ccc(OC(=O)c4cccs4)cc3)[nH]c2c1	-11% (inactive)
Cc1nc(NC(=O)c2cccc(Cl)c2)sc1-c1csc(Nc2cccc(Cl)c2)n1	23.7% (active)
Cn1c(-c2ccco2)nc2cc3ccccc3cc21	58.9% (active)
Cc1ccc(-c2cn3cc(C)ccc3n2)cc1	90.3% (active)
O=c1oc(/C=C/c2ccccc2)nc2ccccc12	33% (active)
Cc1ccc(Nc2nc(-c3sc(NC(=O)c4ccccc4)nc3C)cs2)cc1	15.7% (inactive)
CCCOc1ccc(C(=O)NCCc2ccccc2)cc1	49.2% (active)
Nc1ccc(-c2nnc(-c3ccccc3)o2)cc1	4.47% (inactive)

SMILES	inhibition
CCc1nc(SCC(=O)Nc2ccccc2OC)n[nH]1	1.4% (inactive)
Cc1ccc(Nc2nc(-c3ccc(O)cc3O)cs2)nc1	0.63% (inactive)
Cc1csc(SCC(=O)Nc2sccc2C#N)n1	42.4% (active)
CCc1ccc2oc(-c3ccc(N)cc3)nc2c1	53.6% (active)
Cc1nnc(SCC(=O)N2c3ccccc3C(C)(c3ccc(Cl)cc3)CC2(C)C)s1 (stereo not given)	8.97% (inactive)
CSCCC(C(=O)NC1=NCCS1)N1C(=O)c2ccccc2C1=O (stereo not given)	-7.1% (inactive)
COc1ccc(-n2nnnc2-c2nc3ccccc3s2)cc1	51.8% (active)
O=C1CCC([N+](=O)[O-])C(c2ccccc2Br)N1 (stereo not given)	-5.63% (inactive)
O=C(Cc1ccccc1)N1CCN(S(=O)(=O)c2ccc([N+](=O)[O-])cc2)CC1	53.5% (active)
O=C(Nc1ccc2c(c1)OCCO2)C1CCCN(c2ncccn2)C1 (stereo not given)	34.1% (active)
CCOc1ccc(OCc2cccc(C(=O)N(CC)CC)c2)cc1	39.7% (active)
COc1ccc(-c2cn3ccc(C)cc3n2)cc1	83.5% (active)
COC(=O)c1sc(NC(=O)c2csc3c2CCCC3)nc1C	12.5% (inactive)
COc1ccc(CNC(=O)/C(C#N)=C/c2cccc(OC)c2OC)cc1	18.9% (active)
CCOc1c(Br)cc(/C=C2\C(=O)N(CCC#N)N=C2C)cc1OC	-11.9% (inactive)
CCOc1ccc(N/C=C/C(=O)c2ccccc2)cc1	75.5% (active)
Cc1ccc(-n2c(SCC(=O)Nc3ncc(Cl)cc3Cl)nc3ccccc32)cc1	14% (inactive)
Cc1ccc2nc(-c3ccc(Br)cc3)cn2c1	82% (active)
CCS(=O)(=O)c1cc([N+](=O)[O-])c(Sc2ccccc2N)s1	56% (active)
CCOC(=O)C1=C(c2ccc(OC)cc2)C(=O)c2ccccc2C1=O	95.3% (active)
C=CCN1CCN(C(=O)CCCc2ccccc2)CC1	52.5% (active)
CC(C)Nc1ccc(-n2nc3ccccc3[n+]2[O-])cc1	51.6% (active)
COc1ccc(C(=O)/C=C/Nc2ccccn2)cc1	96.8% (active)
COc1cccc2c(C)c(C(=O)O)[nH]c12	56.9% (active)
N#C/C=C\Oc1ccc(Cl)cc1N	-1.37% (inactive)

SMILES	inhibition
CCCCC(=O)Nc1nc(C)c(-c2csc(Nc3ccc(Cl)cc3)n2)s1	7.3% (inactive)
O=C(Nc1nc2ccccc2s1)c1ccc2c(c1)OCO2	57.7% (active)
O=C(Nc1ccccc1)c1ccc2c(c1)OCCCO2	49.6% (active)
COc1cc(C(=O)NN(CCC#N)C2=NS(=O)(=O)c3ccccc32)cc(OC)c1OC	-4.73% (inactive)
CC(C)CNC(=O)CC(NCC(C)C)C(=O)O (stereo not given)	-4% (inactive)
COc1ccc(Nc2ncnc3ccc(Br)cc23)c(OC)c1	54.7% (active)
c1c2c(cc3sc(N4CCCCC4)nc13)OCCO2	81.9% (active)
Oc1c(C=Nc2cccc3nsnc23)ccc2ccccc12	6.47% (inactive)
Clc1ccc(-c2cc(-c3ccccn3)on2)c(Cl)c1	84.9% (active)
c1ccc(-c2noc(-c3cccs3)n2)nc1	43.7% (active)
Cc1nc2ccc(C(=O)O)cc2[nH]1	46.4% (active)
Cc1ccc(C(=O)O/N=C(\N)c2ccccn2)cc1Cl	29.5% (active)
COC(=O)c1sc(NC(=O)c2ccc(OC)cc2OC)nc1C	67.3% (active)
O=C(Nc1ccccc1C(=O)O)c1ccc(N2C(=O)C3CC=CCC3C2=O)cc1 (stereo not given)	25.4% (active)
COc1cccc(/C=C/c2ccc3ccccc3n2)c1OC(C)=O	72.3% (active)
COc1ccc(Cl)cc1NC(=O)Cn1nc(-c2ccc(C)cc2)n(C)c1=S	-3.4% (inactive)
COc1ccc(/C=C/c2noc(-c3ccccc3OC(C)=O)n2)cc1	45.2% (active)
CCN(CCCNC(=O)c1ccc2c(c1)NC(=O)CN2C)c1cccc(C)c1	14.4% (inactive)
Cc1cnc(NC(=O)c2ccccn2)s1	39.7% (active)
CCCCNC(=O)Nc1c(C)cc(SC#N)cc1C	4.17% (inactive)
Cc1ccsc1C(=O)OCC(=O)c1cc(C)n(CC2CCCO2)c1C (stereo not given)	89.3% (active)
O=C(O)c1ccc(N=NN2CCOCC2)cc1	-8.5% (inactive)
COc1cc(SC)ccc1C(=O)Nc1nc(C)cs1	94% (active)
CCOc1ccc(-c2nnc(-c3ccco3)o2)cc1	60.3% (active)
CC(C)c1nc2ccc(C(=O)O)cc2[nH]1	55.6% (active)

From PubChem BioAssay AID1846 (The Scripps Research Institute Molecular Screening Center, 2009)
